Sm TGR block: S. mansoni TGR enzyme inhibition | AID 485364 | actives 3% (n = 360,000) | Potency, µM (doses to about 114 µM), usual class: inhibitors | purified TGR, DTNB reduction, TNB absorbance 405 nm | Q962Y6; further: nearly all actives have a fitted effect of over 60% in size
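TGR 20 nM + NADPH 100 uM (dispensed conc.), cpd preinc 15 min RT; start with NADPH (500 uM addition) then DTNB (15 mM addition). Kinetic TNB absorbance, 405 nm filter. Four-parameter Hill fit across titration.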
RE007 growth inh: less growth of the S. pombe RE007 Vpr strain. Potency, µM (doses to about 92.2 µM), most hits filed as inhibitors. actives 0.21% (n = 360,000). S. pombe RE007 Vpr strain, BacTiter-Glo ATP luminescence, 24 h; active means well fitted falling curve with a large enough effect; inconclusive means small, poorly fitted or top-dose-only effect; inactive means no such curve, though single readings can be large or run the other way; further: nearly all actives have a fitted effect of over 50% in size
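Fission yeast RE007 carrying one integrated HIV-1 vpr copy, seeded at OD 0.01 in PMG+AL medium with 23 nL pinned compound. Grown 24 h at 30 degrees; viability read by BacTiter-Glo luminescence after 5 min.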
AmpC detergent: blocks E. coli AmpC beta-lactamase in detergent assay. Potency, µM (doses to about 114 µM), usual class: inhibitors. P00811. AmpC hydrolysis of nitrocefin, absorbance 480 nm, 0.01% Triton. actives 0.041% (n = 370,000); further: nearly all actives have a fitted effect of over 25% in size
Target sequence (P00811 whole entry, looked up): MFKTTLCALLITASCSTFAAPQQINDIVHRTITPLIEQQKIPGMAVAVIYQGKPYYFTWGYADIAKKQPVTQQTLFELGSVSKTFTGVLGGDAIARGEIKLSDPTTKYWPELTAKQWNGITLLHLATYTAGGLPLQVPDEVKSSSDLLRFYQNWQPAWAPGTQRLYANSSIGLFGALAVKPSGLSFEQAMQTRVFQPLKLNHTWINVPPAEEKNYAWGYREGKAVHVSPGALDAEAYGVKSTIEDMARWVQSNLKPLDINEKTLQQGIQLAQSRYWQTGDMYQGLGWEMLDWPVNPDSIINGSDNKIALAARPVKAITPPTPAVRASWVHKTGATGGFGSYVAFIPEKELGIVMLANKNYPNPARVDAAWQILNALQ
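AmpC (5.3 nM in the dispensed reagent) in 20 mM phosphate pH 7.0 with 0.01% (detergent screen) or 0.0001% Triton X-100 was preincubated with compounds for 15 min at room temperature. Nitrocefin was then added from an 800 uM solution, and hydrolysis was followed at 480 nm.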
FBPA Giardia inh: Giardia lamblia aldolase inhibition. Potency, µM (top dose mostly 59.6 µM), actives largely listed as inhibitors. purified Giardia FBPA. actives 0.71% (n = 290,000); further: nearly all actives have a fitted effect of over 55% in size
Target sequence (A8B2U2 whole entry, looked up): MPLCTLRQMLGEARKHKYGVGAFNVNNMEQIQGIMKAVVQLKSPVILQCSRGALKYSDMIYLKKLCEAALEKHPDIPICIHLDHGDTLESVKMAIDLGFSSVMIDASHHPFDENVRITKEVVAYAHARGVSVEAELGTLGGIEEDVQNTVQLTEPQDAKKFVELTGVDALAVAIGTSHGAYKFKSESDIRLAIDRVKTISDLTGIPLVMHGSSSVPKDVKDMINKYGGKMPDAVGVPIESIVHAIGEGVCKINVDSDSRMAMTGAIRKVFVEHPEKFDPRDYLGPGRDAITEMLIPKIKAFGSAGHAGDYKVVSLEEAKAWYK
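Giardia FBPA (40 nM reagent) was preincubated 10 min at RT with compound (up to 57.5 uM final), then substrate plus GAPDH/TPI/NAD/arsenate coupling system with diaphorase/resazurin was added; resorufin fluorescence (525/598 nm) was read after 20 min.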
AmpC no deterg: blocks E. coli AmpC beta-lactamase in detergent-free assay | P00811 | AmpC nitrocefin hydrolysis, absorbance 480 nm, 0.0001% Triton | Potency, µM (top dose mostly 57.1 µM), hits mostly inhibitors | actives 0.52% (n = 330,000) | AID 485341; further: nearly all actives have a fitted effect of over 20% in size
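20 mM phosphate pH 7.0 + 0.01% (detergent screen) or 0.0001% Triton X-100; 5.3 nM AmpC reagent; cpd preinc 15 min RT; nitrocefin (800 uM stock) to start; A480 q20 s × 4 min; Activity was normalised to no-enzyme and no-compound control wells.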
Large screens that a line does not name were inactive. A selection: hits, their analogues and other compounds. The true share with any hit is near 3.4%. Unless noted, the call rests on the fitted dose curve; in most records, active means well fitted curve in the direction sought with a large enough effect; inconclusive means small, poorly fitted or top-dose-only effect, or another doubt; inactive means no such curve, though single readings can be large; an effect the other way counts as inactive or inconclusive.

CCc1c(C)sc(NC(NC(C)=O)(C(=O)OC)C(F)(F)F)c1C#N (stereo not given)	Sm TGR block 50.1µM
Cc1ccc(CNS(=O)(=O)c2ccc(CN3C(=O)c4cccnc4C3=O)cc2)o1	Sm TGR block 20µM (no result: FBPA Giardia inh)
Cc1nccn1-c1c2c(c(C#N)c3nc4ccccc4n13)CCC2	Sm TGR block 25.1µM
C=CCn1c(SCC(=O)Nc2ccccc2OC)nnc1-c1ccco1	Sm TGR block 45µM (no result: RE007 growth inh)
Cc1nc([N+](=O)[O-])cn1CCC#N	none
COc1ccc(S(=O)(=O)NCC(c2ccco2)N2CCOCC2)cc1C (stereo not given)	none (no result: RE007 growth inh, FBPA Giardia inh, AmpC no deterg)
C=CCn1c(SC(F)F)nc2scc(-c3ccco3)c2c1=O	Sm TGR block 50µM, AmpC detergent inconclusive
CCN(CC)c1ccc(/C=C(/C#N)C(=O)NCc2ccccc2)o1	Sm TGR block 35µM
C[C@H](NC(=O)COc1ccc(Cl)cc1)C(=O)N1CCC2(CC1)NCCc1[nH]cnc12	none (no result: FBPA Giardia inh)
Cn1c(-c2ccc(F)cc2)cnc1NCc1ccc(F)cc1F	AmpC detergent inconclusive
Cc1nnc(NC(=O)C(C)Sc2nnc(CCNC(=O)c3ccccc3F)n2C)s1 (stereo not given)	none
CCn1c(SCC(=O)N/N=C/C=C\c2ccco2)nc2ccccc21	Sm TGR block 22.4µM, AmpC detergent inconclusive
COc1ccc2cc(C3CC(c4ccco4)=NN3S(C)(=O)=O)c(Cl)nc2c1 (stereo not given)	Sm TGR block 6.3µM
O=C1N=C(N2CCCC2C(=O)O)S/C1=C\c1ccco1 (stereo not given)	Sm TGR block 7.08µM, FBPA Giardia inh inconclusive
CCCCN(C(=O)C1CCN(C(=O)c2ccccc2C)CC1)c1c(N)n(CCCC)c(=O)[nH]c1=O	AmpC detergent inconclusive (no result: FBPA Giardia inh)
CC(C)[C@H](NC(=O)c1ccccc1)C(=O)OCC(=O)c1ccc2c(c1)NC(=O)CO2	Sm TGR block 35µM, AmpC detergent inconclusive
O=C(NCCc1c[nH]c2ccccc12)C(=O)NCC1OCCCN1S(=O)(=O)c1cccs1 (stereo not given)	none
Cc1nn(C)c(C)c1-c1c(C#N)c(N)nc2c1CCCCCC2	none
COC(=O)C1=C(C)NC(=O)/C1=C\c1cccs1	RE007 growth inh inconclusive, AmpC detergent inconclusive
CCN(CC)S(=O)(=O)c1ccc(N2CC(C(=O)N3Cc4ccccc4CC3C(N)=O)CC2=O)cc1 (stereo not given)	none (no result: Sm TGR block, AmpC detergent, FBPA Giardia inh)
COc1ccc([C@]23Cc4ccccc4C(O2)C2=C(O3)C(=O)c3ccccc3C2=O)cc1	Sm TGR block 7.1µM, AmpC detergent inconclusive (no result: RE007 growth inh)
Cc1coc2cc3oc(=O)c(CC(=O)N[C@@H](CC(C)C)C(=O)O)c(C)c3cc12	none
O=C(/C=C/c1ccc(S(=O)(=O)N2CCOCC2)cc1)NCc1ccccc1	none
Cc1cc(C)c2cc(C(c3nnnn3CC3CCCO3)N3CCN4CCCC4C3)c(=O)[nH]c2c1 (stereo not given)	Sm TGR block 22.4µM, AmpC detergent inconclusive
CCOc1ccc(S(=O)(=O)NCC(c2ccco2)S(=O)(=O)c2cccs2)cc1 (stereo not given)	Sm TGR block 0.1µM (no result: RE007 growth inh, FBPA Giardia inh, AmpC no deterg)
CCCC(=O)C1=C(O)C(C(=O)OC)C(C)(C)CC1=Nc1ccc(OC)cc1 (stereo not given)	none
Cc1nc2nc(NC(=O)C(C)(C)C)[nH]n2c(=O)c1Cc1ccccc1	none (no result: RE007 growth inh, FBPA Giardia inh, AmpC no deterg)
CNc1sc(C(=O)c2ccc(F)cc2)c(N)c1-c1nc2ccccc2s1	Sm TGR block 39.8µM, RE007 growth inh inconclusive, AmpC detergent inconclusive
Cc1ccc(N2C(=O)NC(=O)/C(=C\c3ccsc3)C2=O)cc1C	AmpC detergent inconclusive (no result: RE007 growth inh)
CCOC(=O)[C@H]1[C@H]2COc3ccc(Cl)cc3[C@@H]2N2C(=O)CN(Cc3ccc(C)cc3)C(=O)[C@@]12C	none (no result: FBPA Giardia inh)
COc1cccc(C(=O)CN2CCN(S(=O)(=O)c3cccc([N+](=O)[O-])c3)CC2)c1	Sm TGR block 18µM, AmpC detergent inconclusive
O=C(O)c1cccc2c1NC(C(=O)O)C1CC(Sc3ccccc3[N+](=O)[O-])C(Cl)C21 (stereo not given)	Sm TGR block inconclusive, AmpC detergent 40µM
CSc1ccccc1NC(=O)CN(C)Cc1c(O)ccc2ccccc12	Sm TGR block 0.79µM
c1ccc(Sc2ccccn2)cc1	none (no result: Sm TGR block, AmpC detergent, FBPA Giardia inh, AmpC no deterg)
CCOC(=O)NC(C(Cl)(Cl)Cl)S(=O)(=O)c1ccccc1 (stereo not given)	Sm TGR block 25µM
COc1cccc(C2NC(=S)NC3=C2CCc2ccccc23)c1 (stereo not given)	FBPA Giardia inh 16µM
CC(=O)Oc1ccccc1C(=O)O	none (no result: Sm TGR block, AmpC detergent, AmpC no deterg)
COc1ccc(C2CC(c3cccs3)=NN2C(=O)CCl)cc1OC (stereo not given)	Sm TGR block 4.5µM, AmpC detergent inconclusive
O=C(CSc1nnc(C2COc3ccccc3O2)o1)NC1CCCCC1 (stereo not given)	AmpC no deterg 39.8µM
COc1ccc2ccc(O)c(CN3CCN(S(=O)(=O)c4cc([N+](=O)[O-])ccc4C)CC3)c2c1	Sm TGR block 1.6µM (no result: FBPA Giardia inh)
CN(CC(=O)Nc1ccc(N2CCOCC2)cc1)C(=O)CCc1ccccc1Cl	Sm TGR block 35µM (no result: FBPA Giardia inh)
CCOc1ccccc1-n1c(SCC(=O)NC)nnc1-c1ccco1	Sm TGR block inconclusive, AmpC detergent inconclusive
Cc1ccc(NC(=O)CN(C)C(=O)c2ccc(OCc3c(C)noc3C)cc2)cc1	none (no result: FBPA Giardia inh)
Cc1ccc(N2C(=O)NC(=O)/C(=C/c3cnc(-c4ccccc4)nc3)C2=O)cc1C	Sm TGR block 1.8µM
CC(C)(C)OC(=O)N1CCC(c2c(C(=O)NC3CC3)cnn2-c2ccccc2)CC1	none
CC(=O)Nc1ccc(NS(=O)(=O)c2ccc(CN3C(=O)c4cccnc4C3=O)cc2)cc1	none
O=C(c1ccco1)N1CCCN(C(=O)c2ccco2)CC1	none
CCCN(CC(=O)Nc1ccccc1C)C(=O)/C=C/c1ccc(OCC)c(OC)c1	AmpC detergent inconclusive (no result: FBPA Giardia inh)
COc1ccc(OC)c(-c2csc(NC(=O)COC(=O)C3CCC3)n2)c1	none (no result: FBPA Giardia inh)
CN(CC(=O)Nc1ccc(N2CCOCC2)cc1)Cc1c(O)ccc2ccccc12	Sm TGR block 0.4µM, FBPA Giardia inh inconclusive
c1ccc2c(c1)CCc1c(-c3ccncc3)n[nH]c1-2	none (no result: FBPA Giardia inh)
Cc1cc(=O)oc2cc(OCC(=O)NCCCN3CCCC3=O)c(Cl)cc12	Sm TGR block 79.4µM (no result: FBPA Giardia inh)
CCCCn1c(=O)[nH]c(=O)c2c1nc(-c1ccc3ccccc3c1)n2CC	none
COc1ccc(C(=O)N/N=C/c2ccc(OC(=O)c3cccc4ccccc34)c([N+](=O)[O-])c2)cc1	AmpC no deterg 28.2µM
CCCc1[nH][nH]c(=O)c1C(c1ccccc1)C(C#N)C#N (stereo not given)	Sm TGR block 2.51µM
COC(=O)c1cccc(NC(=S)Nc2cccc(Cl)c2Cl)c1	Sm TGR block 44.7µM
O=C(CN1CCN(C2CCCCC2)CC1)c1ccc2cc[nH]c2c1	Sm TGR block 32µM
O=C(COC(=O)CCC1CCCC1)Nc1ccccc1Sc1ccccc1	none
